According to publication PMC13494018:

B1: design_620_fbd04095-bef7-46a9-992d-f2cb8915922f_1750_dldesign_0_cycle1_af2pred (protein)
chain: DPAKELARRVVEANLKQLKKLLEEAGKASTEEGKKLAKEAIEKVEKLKKEALASSAAEATALTVKAIEEASKALREIKKLK
B2: design_620_fbd04095-bef7-46a9-992d-f2cb8915922f_1723_dldesign_0_cycle1_af2pred (protein)
chain: SAAAQQAAWQTYVDAAAEMSKLRREALASGDPEVKEKAIEEIKALADKAAANPAAAAAAKLAGENMTAALTES
B3: design_621_7e0052dc-ae49-49a0-b99f-9f3ee649cc2f_216_dldesign_0_cycle1_af2pred (protein)
chain: RMAEVAERIRRTAEEVREGDAETAVRLAAEVLELARREGNEASAHLAANALRAARAGDVERAVVYLEAAAEITALS
B4: design_620_fbd04095-bef7-46a9-992d-f2cb8915922f_1337_dldesign_0_cycle1_af2pred (protein)
chain: ADAATQAAIDANAAQAERALAAARADPAALPYAQAAIRNLELIAAGASPETQARGLARAEALRAALAAARAAA
B5: design_620_fbd04095-bef7-46a9-992d-f2cb8915922f_1411_dldesign_0_cycle1_af2pred (protein)
chain: DELTKLAQEAADAAVRAMEAGRYLPLEEANALINEVIKLYQKASEAAVAGKLEEAKKYAKEAKAKAKEIEELAEKRRA
B6: design_620_fbd04095-bef7-46a9-992d-f2cb8915922f_2412_dldesign_0_cycle1_af2pred (protein)
chain: ADGSRLTEAFRVAAEARRVGEEAGKLLGEEALEEAERAAAELRRLLAAAMRAMAAGTGADEAVNAALDAARAALAEFEERLKEAR
B7: design_620_fbd04095-bef7-46a9-992d-f2cb8915922f_790_dldesign_0_cycle1_af2pred (protein)
chain: AKAKELAKKAEKALKAAKEAAKLKPEEAAAKANKELGKVLEAQKKAVEAGAPQEALDKINAVATEIAKIALEAAKAA
B8: design_620_fbd04095-bef7-46a9-992d-f2cb8915922f_814_dldesign_0_cycle1_af2pred (protein)
chain: SALSIAQLAASTQAVMKRAAKEVKGELAKKIKEAAKLAATGEKAKEAAALLKEAAKEAPEELKPLVASAAKHAELLVAAS
B9: design_620_fbd04095-bef7-46a9-992d-f2cb8915922f_2334_dldesign_0_cycle1_af2pred (protein)
chain: LTEEEQKELIIDTIKGLAESAKQFAKASGDPELAKQAEKVAELAKKAIEVTKKGTLEDGVKALSEVSKATMEVAKAA
B10: design_621_7e0052dc-ae49-49a0-b99f-9f3ee649cc2f_121_dldesign_0_cycle1_af2pred (protein)
chain: EEAERKARTAELLKEAIHLGFRGIAVGPEYIKEGAKKLEEAAKLLPEKKPLLEKMAELAKKAAESTPTEALQLTLEMIEIAKEVVE
B11: design_620_fbd04095-bef7-46a9-992d-f2cb8915922f_2282_dldesign_0_cycle1_af2pred (protein)
chain: AAAEGQALVKQATAYAEEALRLAREGGDPEEVAAKLNLAATYAIKAMNLPATQAQGAKVMDYLGEVAREVAAIRAARAAA
B12: design_620_fbd04095-bef7-46a9-992d-f2cb8915922f_1144_dldesign_0_cycle1_af2pred (protein)
chain: DPARQATINALIKAAAEAAKLGDTALSQAAVEAAVALASAKTQEELDAAQKEADAVLAAAAKRKAAAAAA
B13: design_620_fbd04095-bef7-46a9-992d-f2cb8915922f_1968_dldesign_0_cycle1_af2pred (protein)
chain: DAAVQAAVAAGQAAAERARETGERAREAGDEETAARLEALAQSVDILADGAAATKDAHAAATLQTLVRQAEREVEEAERRLEA
B14: design_620_fbd04095-bef7-46a9-992d-f2cb8915922f_1420_dldesign_0_cycle1_af2pred (protein)
chain: KQKYVNAIKANAKNLELIAEGAAQVDPALAKEAKAAAEKAKAKAEEAKKSTAEEAAALRKEVQAALAALSRALIAAAA
B15: design_620_fbd04095-bef7-46a9-992d-f2cb8915922f_1150_dldesign_0_cycle1_af2pred (protein)
chain: MRERIEKVEKEAKEAYEATKKAAAAQGEAGKIIAAAADAALKRLEEAAKKAKEALEEGDLESAEKYLKEAEAQLETIKVLKESAE
B16: design_620_fbd04095-bef7-46a9-992d-f2cb8915922f_2025_dldesign_0_cycle1_af2pred (protein)
chain: GLAEVLRASGLALEAYELAEKLAKENPEEGRKAFQEAARLSLRAAARALAIARAFPEIAEFALRLAQRLVELAAEAAEKARELEA
B17: design_621_7e0052dc-ae49-49a0-b99f-9f3ee649cc2f_375_dldesign_0_cycle1_af2pred (protein)
chain: SQAAQIALNAAKSLAENIKKYAEVMSEEEAKGAIELLYDLAKYAKKEDPELGKKAEKIAEEAKKYVEKVFKEKKEEEEK
B18: design_620_fbd04095-bef7-46a9-992d-f2cb8915922f_2436_dldesign_0_cycle1_af2pred (protein)
chain: EAAKEAEKAYKEAKEAAAAALAAADAAADKVPATAVDVLKRTVTANLKQAEKALKAGDAKAVKAQKKQLELLKEGAAAAA
B19: design_620_fbd04095-bef7-46a9-992d-f2cb8915922f_1232_dldesign_0_cycle1_af2pred (protein)
chain: SERHQQLVDFMVAAGQVALTNLAGALRTAEIVARTDPAAAVEGAKKIRELAAKTTPEDAAKMNAVADHALAAAA
B20: design_621_7e0052dc-ae49-49a0-b99f-9f3ee649cc2f_162_dldesign_0_cycle1_af2pred (protein)
chain: MGELFAALIEAMRLASEAARLAKAGEKEEAKEKLEKALKLVGEVAKATGTTAIYDETAKKAEASSLEEAARAVMSGAAKIISEAAKKA
B21: design_620_fbd04095-bef7-46a9-992d-f2cb8915922f_2277_dldesign_0_cycle1_af2pred (protein)
chain: GAAAERAALRDAALAEVDALLAAGAAAAAAAASPVAALLDAHRAAAEVIARLRERDPAAGEEVAAEAQARFSALLRQASASVVA
B22: design_620_fbd04095-bef7-46a9-992d-f2cb8915922f_936_dldesign_0_cycle1_af2pred (protein)
chain: LTPLEKAEAAKAKADKLYEAAQKATKAEAASLYGEAAVEYAKAAAYYLRAGDAAAAAAAQANLKTAVAKSQALVAA
B23: design_621_7e0052dc-ae49-49a0-b99f-9f3ee649cc2f_407_dldesign_0_cycle1_af2pred (protein)
chain: SEAQRLYDAAKTWADIANAAIQQAAADPSTAAVAVAAAKAAVASAKRLAEKAEKLAAKKPEYAPLAKDAKAAVAAAAAAAKAAAA
B24: design_620_fbd04095-bef7-46a9-992d-f2cb8915922f_868_dldesign_0_cycle1_af2pred (protein)
chain: MEEERREELRRKAEEYIAQAEALAAQTSPSAQLLVSNLARQARRLAEAGDYEGALEVARAALEGAQAMAAQQ
B25: design_620_fbd04095-bef7-46a9-992d-f2cb8915922f_2199_dldesign_0_cycle1_af2pred (protein)
chain: AEAAAQAARASVAAARAAVKDARRIAENAKTPEQLESAKKVLEVARALAEDAERNAKAAGDEELVKLAEEARKEAEEAEKKVREKAEE
B26: design_620_fbd04095-bef7-46a9-992d-f2cb8915922f_839_dldesign_0_cycle1_af2pred (protein)
chain: MSWSEKAAEAAIKRLKELAKKAVSEGGKYAELAAAAARNAALLSYAAGPEMAKKAIKVFKEAAKLYPELAPAMEQAIALIESLL
B27: design_620_fbd04095-bef7-46a9-992d-f2cb8915922f_1950_dldesign_0_cycle1_af2pred (protein)
chain: GVAETLKRNLEAAERILKEGEELFETDPAAGAAKFKSAELLATGVVATAEADPSVPEEILKRAKELAKRAKEALEEAEKKVEELKA
B28: design_620_fbd04095-bef7-46a9-992d-f2cb8915922f_1915_dldesign_0_cycle1_af2pred (protein)
chain: NEDLKKAAELAKKAAQLAPQPEAAEVAAKAAEAAEKAVGPELGNYALALATLPPAARALGMSNLATSLEKLV
B29: design_621_7e0052dc-ae49-49a0-b99f-9f3ee649cc2f_290_dldesign_0_cycle1_af2pred (protein)
chain: AAAALERAARIALAAAKAMLRTAEATGNAAAAAVAADLAAYAAATARAAGPALAPLAAEAEAVEARARALAA
B30: design_620_fbd04095-bef7-46a9-992d-f2cb8915922f_2241_dldesign_0_cycle1_af2pred (protein)
chain: AEKVRELADQMVAIAREAAEKGLSPAEIGAANGQVVDLLEEAYRLAKESGASQEVLDYLNAKNAEANRLLLAAQRA
B31: design_620_fbd04095-bef7-46a9-992d-f2cb8915922f_846_dldesign_0_cycle1_af2pred (protein)
chain: AADALAGAKAALNTIKAAETNAKKLDAAGAEAQYKLAKVALESAKVHAAKLGEEGKKIAEEAKKALAATKAVAEAKKAA
B32: design_620_fbd04095-bef7-46a9-992d-f2cb8915922f_1927_dldesign_0_cycle1_af2pred (protein)
chain: AAAQAALEKMKALAEQALAEIKALSQKDQASIDQGIAVLSRTVTELMTAANQYPEVAAQYAQLAVDLLEQSSKYIRAGRARVAAKEAA
B33: design_620_fbd04095-bef7-46a9-992d-f2cb8915922f_946_dldesign_0_cycle1_af2pred (protein)
chain: AAALEAARRVAYGQMVLGKMKADEGLKKAESGEDLEGGIKMAEEGLKLAKEYAEYDPVKGGAAAKEIGAKLKKMKELAKKAK
B34: design_620_fbd04095-bef7-46a9-992d-f2cb8915922f_1739_dldesign_0_cycle1_af2pred (protein)
chain: AEAAELLAQLQAATAAAQAAAAAGDAAAANAHLAQAVELASQIHRVGDAAQRAQANQLLAQASRAAIAANAAAAA
B35: design_620_fbd04095-bef7-46a9-992d-f2cb8915922f_687_dldesign_0_cycle1_af2pred (protein)
chain: ATAAEAAALRDAGVAAANSAAAAAKAGNTTAAGELLTEAVKLAAQLAALGDEAGAAEVRAAIAASSKTIIAAQAA
B36: design_621_7e0052dc-ae49-49a0-b99f-9f3ee649cc2f_282_dldesign_0_cycle1_af2pred (protein)
chain: ARAKIVEAAKKAAKEAEAATTRGEVLVALAKAAAVFNRVGDAAGAARVSAAIVQATQLDAAEAKKLAVEVLTAIAEEAA
B37: design_621_7e0052dc-ae49-49a0-b99f-9f3ee649cc2f_147_dldesign_0_cycle1_af2pred (protein)
chain: MEAAAEIALKTAKAMTKSAVAAAEAGNLEDARQIAETAKEILEATAKKVSPELAKKLKEAAKKATAEAEAAVKAAAARLAA
B38: design_620_fbd04095-bef7-46a9-992d-f2cb8915922f_1742_dldesign_0_cycle1_af2pred (protein)
chain: AAAVATAAAQAFLAQAEKNLAAAKAALKAGDYEAAIKHAQAAIGSAQSAKLAAQSAGDAALAAQADKVIAEAKKVLAEAEKALKEA

Target: CD276, Q5ZPR3
Sequence (Q5ZPR3 whole entry): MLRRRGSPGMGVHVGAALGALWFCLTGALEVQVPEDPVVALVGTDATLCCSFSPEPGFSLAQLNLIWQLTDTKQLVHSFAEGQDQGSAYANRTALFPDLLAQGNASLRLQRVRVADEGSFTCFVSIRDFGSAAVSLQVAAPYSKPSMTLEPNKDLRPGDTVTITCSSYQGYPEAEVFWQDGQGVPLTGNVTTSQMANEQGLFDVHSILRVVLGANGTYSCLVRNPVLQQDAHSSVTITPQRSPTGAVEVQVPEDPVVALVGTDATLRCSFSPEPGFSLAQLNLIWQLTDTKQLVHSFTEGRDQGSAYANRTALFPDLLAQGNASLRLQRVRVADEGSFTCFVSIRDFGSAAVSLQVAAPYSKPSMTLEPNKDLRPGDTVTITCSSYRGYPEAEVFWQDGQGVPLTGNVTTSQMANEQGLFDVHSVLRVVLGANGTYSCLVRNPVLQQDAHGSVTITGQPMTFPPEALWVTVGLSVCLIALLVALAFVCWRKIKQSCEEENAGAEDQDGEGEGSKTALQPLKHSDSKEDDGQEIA

Binding in a display sort, inactive:
B1 not found, B2 not found, B3 not found, B4 not found, B5 not found, B6 not found, B7 not found, B8 not found, B9 not found, B10 not found, B11 not found, B12 not found, B13 not found, B14 not found, B15 not found, B16 not found, B17 not found, B18 not found, B19 not found, B20 not found, B21 not found, B22 not found, B23 not found, B24 not found, B25 not found, B26 not found, B27 not found, B28 not found, B29 not found, B30 not found, B31 not found, B32 not found, B33 not found, B34 not found, B35 not found, B36 not found, B37 not found, B38 not found
